Measurements published in PubChem BioAssay (Tox21).
Records with an inconclusive call do not appear. Calls of active or inactive are those of the source. Unless noted, the call rests on the fitted dose curve; in most records, active means well fitted curve in the direction sought with a large enough effect in the repeat runs; inconclusive means weak or mixed curves; inactive means no such curve, though single readings can be large; an effect the other way counts as inactive or inconclusive. Where a SMILES comes first, the peptide text is derived from it. [ ]: non-standard residue; d: D form. pGlu = O=C1CC[C@@H](C(=O)O)N1

Tests used:
[1] = A CellTox Green Cytotoxicity Assay to monitor cytotoxicity in HepG2 cells - 0 hour (AID 1224882); further: nearly all actives have a fitted effect of over 35% in size
In short: (§1)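 HepG2 cells, 600/well, preincubated 5 h with CellTox Green dye, then exposed to Tox21 compounds in DMSO at 37 C for up to 40 h. Dead-cell DNA fluorescence read at the indicated time point.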

[2] = A CellTox Green Cytotoxicity Assay to monitor cytotoxicity in HepG2 cells - 32 hour (AID 1224883); further: nearly all actives have a fitted effect of over 50% in size
In short: as §1

[3] = A CellTox Green Cytotoxicity Assay to monitor cytotoxicity in HEK293 cells - 8 hour (AID 1224884); further: nearly all actives have a fitted effect of over 35% in size
In short: (§2)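 HEK293 cells, 600/well, were preincubated 5 hours and then exposed to compounds at 37 C for up to 40 hours. A cell-impermeant cyanine dye staining dead-cell DNA was read by fluorescence at 0, 8, 16, 24, 32 and 40 h time points.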

[4] = qHTS RealTime-Glo MT Cell Viability Assay in HepG2 cells - 16 hour (AID 1224885); further: nearly all actives have a fitted effect of over 50% in size
In short: (§3)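 HepG2 cells were seeded at 600 cells/well together with NanoLuc luciferase and a cell-permeant prosubstrate, preincubated 5 h at 37 C/5% CO2, then pin-dosed with compounds in DMSO. Nonlytic luminescence from viable cells was read at each time point.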

[5] = qHTS RealTime-Glo MT Cell Viability Assay in HEK293 cells - 24 hour (AID 1224886); further: top concentration of the series differs between compounds; nearly all actives have a fitted effect of over 50% in size
In short: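 HEK293 cells were seeded at 600 cells/well together with NanoLuc luciferase and cell-permeant prosubstrate, preincubated 5 h at 37 C/5% CO2, then given compound in DMSO by pintool. Luminescence from viable-cell prosubstrate reduction was read repeatedly over 40 h.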

[6] = qHTS RealTime-Glo MT Cell Viability Assay in HEK293 cells - 8 hour (AID 1224887); further: top concentration of the series differs between compounds; nearly all actives have a fitted effect of over 50% in size
In short: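 600 cells/well were plated with the nonlytic NanoLuc/prosubstrate reagent, pre-incubated 5 h, then given 23 nL of compound in DMSO. Incubation at 37 C for 40 h, with luminescence from viable-cell-reduced substrate read repeatedly from 0 h.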

[7] = A CellTox Green Cytotoxicity Assay to monitor cytotoxicity in HEK293 cells - 16 hour (AID 1224888); further: nearly all actives have a fitted effect of over 35% in size
In short: as §2

[8] = qHTS RealTime-Glo MT Cell Viability Assay in HepG2 cells - 0 hour (AID 1224889); further: nearly all actives have a fitted effect of over 50% in size
In short: as §3

[9] = A CellTox Green Cytotoxicity Assay to monitor cytotoxicity in HepG2 cells - 8 hour (AID 1224890); further: nearly all actives have a fitted effect of over 45% in size
In short: as §1

[10] = qHTS assay to identify small molecule antagonists of the estrogen receptor alpha (ER-alpha) signaling pathway using the BG1 cell line in the presence of 0.1 nM 17-beta-estradiol - cell viability counter screen (AID 1259241); further: nearly all actives have a fitted effect of over 40% in size
In short: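 Following 5 days in phenol red-free medium with charcoal-stripped serum, VM7Luc4E2 cells received test compounds alongside 0.1 nM 17beta-estradiol (final) at 37C for 22 hr. Live cells were then quantified via protease-substrate fluorescence.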

[11] = qHTS assay to identify small molecule antagonists of the androgen receptor (AR) signaling pathway using the MDA cell line in the presence of 0.5 nM R1881 - cell viability counter screen (AID 1259242); further: nearly all actives have a fitted effect of over 45% in size
In short: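 MDA-kb2 cells (MMTV-luciferase, AR/GR responsive) were treated with compounds plus 0.5 nM R1881 (final) for 16 hr at 37C, 0% CO2. Viability was then read in the same wells as live-cell protease fluorescence (CellTiter-Fluor, 30 min).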

[12] = target: Estrogen receptor (Homo sapiens) (UniProt P03372); experiment: qHTS assay to identify small molecule antagonists of the estrogen receptor alpha (ER-alpha) signaling pathway using the BG1 cell line in the presence of 0.1 nM 17-beta-estradiol (AID 1259244); further: nearly all actives have a fitted effect of over 50% in size
Chain of Estrogen receptor (Homo sapiens) (P03372 whole entry, looked up): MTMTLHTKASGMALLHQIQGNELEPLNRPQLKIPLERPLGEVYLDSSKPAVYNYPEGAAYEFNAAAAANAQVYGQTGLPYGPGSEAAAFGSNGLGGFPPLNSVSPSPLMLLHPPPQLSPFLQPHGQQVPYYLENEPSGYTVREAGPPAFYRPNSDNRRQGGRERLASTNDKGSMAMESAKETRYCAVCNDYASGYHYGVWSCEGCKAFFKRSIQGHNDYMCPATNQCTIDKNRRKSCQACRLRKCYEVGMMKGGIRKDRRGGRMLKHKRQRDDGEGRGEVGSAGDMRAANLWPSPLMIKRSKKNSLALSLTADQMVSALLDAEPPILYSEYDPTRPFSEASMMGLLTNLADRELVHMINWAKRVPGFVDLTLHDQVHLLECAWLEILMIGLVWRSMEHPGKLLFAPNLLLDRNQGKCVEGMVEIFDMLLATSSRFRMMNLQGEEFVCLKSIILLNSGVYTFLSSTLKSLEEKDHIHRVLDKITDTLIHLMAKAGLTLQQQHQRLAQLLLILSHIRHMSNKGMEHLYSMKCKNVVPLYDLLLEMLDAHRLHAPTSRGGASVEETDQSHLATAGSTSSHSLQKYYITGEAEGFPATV
In short: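 VM7Luc4E2 cells (endogenous full-length ER-alpha, 4×ERE-luciferase), kept 5 days in phenol red-free, charcoal-stripped FBS medium; 4,000 cells/well. Compounds added with 0.1 nM (final) 17beta-estradiol, 22 hr at 37C; luminescence read with ONE-Glo after 30 min.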

[13] = qHTS assay to identify small molecule phospholipidosis (PLD) inducers (AID 1259344; active means well fitted curve in the direction sought with a large enough effect; an effect the other way counts as inactive or inconclusive)
In short: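 Quantitative HTS in HepG2: compound plus LipidTOX Red dye for 24 h, paraformaldehyde fixation with Hoechst 33342, widefield high-content imaging; amiodarone as positive and DMSO as negative control.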

[14] = qHTS assay to identify small molecule HDAC inhibitors (AID 1259364); further: top concentration of the series differs between compounds; nearly all actives have a fitted effect of over 45% in size
In short: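 Wild-type HCT-116 cells, plated overnight at 37 C, exposed to compounds 2 hr at 37 C; luminogenic HDAC-Glo substrate then added 30 min at room temperature. Luminescence reports relative endogenous class I/II HDAC activity.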

[15] = qHTS assay to identify small molecule HDAC inhibitors - cell viability counter screen (AID 1259365)
In short: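 HCT-116 wild-type, overnight attachment; 2hr drug exposure, 37C; CellTiter-Glo luminescent ATP readout after 30min RT.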

[16] = qHTS assay to identify small molecule agonists of the sonic hedgehog signaling (Shh) pathway - cell viability counter screen (AID 1259366); further: nearly all actives have a fitted effect of over 50% in size
In short: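 Compounds in DMSO were pin-transferred onto 3T3 Gli1-Luc cells that had settled 4hr; plates then stood 24hr at 37C and 5% CO2. One hour before the end, CellTiter-Fluor was added and fluorescence recorded.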

[17] = qHTS assay to identify small molecule agonists of the sonic hedgehog signaling (Shh) pathway (AID 1259368; calls by dose curve;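 further: NIH/3T3-derived 3T3Gli1-Luc cells carrying a stable Gli1-driven firefly luciferase reporter; series mostly up to about 92 µM; nearly all actives have a fitted effect of over 15% in size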)
In short: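 NIH/3T3-derived 3T3Gli1-Luc cells with stably integrated Gli1-driven firefly luciferase, 2,000 cells/well, compounds added after 4 hr. Incubated 24 hr at 37C, 5% CO2; luminescence read after 30 min with luciferase reagent at room temperature.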

[18] = qHTS assay to identify small molecule antagonists of the sonic hedgehog signaling (Shh) pathway - cell viability counter screen (AID 1259367); further: nearly all actives have a fitted effect of over 55% in size
In short: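 Seed 3T3 Gli1-Luc cells at 2,000 per well; incubate 4 hr; add compound in DMSO, then conditioned medium; incubate at 37C with 5% CO2; add CellTiter-Fluor after 23 hr; read fluorescence 1 hr later.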

[19] = qHTS assay to identify small molecule antagonists of the sonic hedgehog signaling (Shh) pathway (AID 1259369; calls by dose curve; further: nearly all actives have a fitted effect of over 45% in size)
In short: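 NIH/3T3-derived Gli1-Luc reporter cells plated 4 h, dosed with compound, then stimulated with conditioned medium for 24 h at 37 C. Firefly luciferase luminescence read after 30 min with detection reagent at room temperature.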

[20] = target: Androgen receptor (Homo sapiens) (UniProt P10275); experiment: qHTS assay to identify small molecule antagonists of the androgen receptor (AR) signaling pathway using the MDA cell line in the presence of 0.5 nM R1881 (AID 1259243); further: nearly all actives have a fitted effect of over 50% in size
Chain of Androgen receptor (Homo sapiens) (P10275 whole entry, looked up): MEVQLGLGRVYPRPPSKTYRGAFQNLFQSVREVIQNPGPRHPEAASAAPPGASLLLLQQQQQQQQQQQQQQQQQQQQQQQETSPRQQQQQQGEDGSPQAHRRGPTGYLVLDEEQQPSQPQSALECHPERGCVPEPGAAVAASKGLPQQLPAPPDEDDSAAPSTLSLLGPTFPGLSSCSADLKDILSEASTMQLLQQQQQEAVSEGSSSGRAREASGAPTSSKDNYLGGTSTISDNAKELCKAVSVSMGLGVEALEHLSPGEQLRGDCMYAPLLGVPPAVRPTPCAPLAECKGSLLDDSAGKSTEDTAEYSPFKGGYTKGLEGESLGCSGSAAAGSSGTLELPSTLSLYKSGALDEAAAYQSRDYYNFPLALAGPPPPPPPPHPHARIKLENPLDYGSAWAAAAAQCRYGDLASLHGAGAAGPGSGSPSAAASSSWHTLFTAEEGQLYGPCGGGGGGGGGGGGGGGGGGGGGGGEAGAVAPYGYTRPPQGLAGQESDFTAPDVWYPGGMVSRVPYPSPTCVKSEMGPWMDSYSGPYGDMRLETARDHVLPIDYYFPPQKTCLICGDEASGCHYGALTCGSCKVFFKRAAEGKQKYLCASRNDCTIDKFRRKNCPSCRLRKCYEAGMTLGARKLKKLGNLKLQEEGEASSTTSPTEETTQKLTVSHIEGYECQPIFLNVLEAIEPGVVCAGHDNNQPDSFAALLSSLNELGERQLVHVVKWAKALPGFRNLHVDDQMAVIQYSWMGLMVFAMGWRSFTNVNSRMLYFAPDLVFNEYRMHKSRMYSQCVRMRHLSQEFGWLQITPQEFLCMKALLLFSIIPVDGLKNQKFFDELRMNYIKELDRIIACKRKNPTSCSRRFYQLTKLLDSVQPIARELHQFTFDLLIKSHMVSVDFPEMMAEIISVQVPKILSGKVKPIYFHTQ
In short: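 MDA-kb2 cells (MMTV-luciferase, responsive to AR and GR) at 3,000/well, rested 5 h at 37C, 0% CO2, then given compounds plus 0.5 nM R1881 (final) for 16 hr. Luciferase read with ONE-Glo after 30 min at room temperature.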

Measured: Potency

CCOC(=O)c1cnc2c(cnn2CC)c1NN=C(C)C
not listed: [18] | [19] | [20]
inactive: all other assays above

CCCCN(CCC(=O)OCC)C(C)=O
not listed: [13] | [17] | [20]
inactive: all other assays above

CN(C)CCCN(C)CCCN(C)C
not listed: [13] | [20]
inactive: all other assays above

CCCCCC(C)N (stereo not drawn)
not listed: [12] | [18]
inactive: all other assays above

CO[C@@]1(NC(=O)CSC[C@@H](N)C(=O)O)C(=O)N2C(C(=O)O)=C(CSc3nnnn3C)CS[C@@H]21
not listed: [13] | [18]
inactive: all other assays above

FB(F)F
not listed: [13] | [17] | [20]
inactive: all other assays above

CCNC(=O)[C@@H]1CCCN1C(=O)[C@H](CCCN=C(N)N)NC(=O)[C@H](CC(C)C)NC(=O)CNC(=O)[C@H](Cc1ccc(O)cc1)NC(=O)[C@H](CO)NC(=O)[C@H](Cc1c[nH]c2ccccc12)NC(=O)[C@H](Cc1cnc[nH]1)NC(=O)[C@@H]1CCC(=O)N1 ([pGlu]HWSYGLRP-NHEt)
not listed: [13] | [20]
inactive: all other assays above

O=[N+]([O-])c1cncn1CCN1CCOCC1
not listed: [13]
inactive: all other assays above

CCOC(=O)COc1cc(-n2ncc(C(F)(F)F)c(C)c2=O)c(F)cc1Cl
not listed: [13] | [15]
inactive: all other assays above

CC(C)C1CCC(O)CC1 (stereo not drawn)
not listed: [12] | [13] | [17]
inactive: all other assays above

CC(C)(C)C(=O)c1ccccc1
not listed: [13] | [20]
inactive: all other assays above

CCOc1c(N2CCOCC2)cnn(C)c1=O
not listed: [13]
inactive: all other assays above

NS(=O)(=O)Cc1noc2ccccc12
not listed: [12]
inactive: all other assays above
